Test results reported in PubChem BioAssay (NCI).
This is part of a sample that, as a whole, favours compounds with a hit. Of some 83,000 tested, about 20% had one in any assay.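 Step 1: grow cells in 96-well plates. Step 2: add test compound at a single concentration. Step 3: incubate 48 h. Step 4: record percent growth.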 A number with no mark means an inactive call. Calls of active or inactive are those of the source. How the source made its calls: active means growth percent below 10; inactive means the rest.

Key:
Experiment in all cases: NCI-60 one-dose screen, 48 h (100 = growth as untreated, 0 = no growth, -100 = all killed)
Details in all cases: 10 µM unless noted
SK-MEL-2 melanoma = tested on: SK-MEL-2 melanoma
EKVX NSCLC = tested on: EKVX NSCLC
SN12C renal = tested on: SN12C renal
UO-31 renal = tested on: UO-31 renal
TK-10 renal = tested on: TK-10 renal
ACHN renal = tested on: ACHN renal
CAKI-1 renal = tested on: CAKI-1 renal
A498 renal = tested on: A498 renal
CCRF-CEM leukemia = tested on: CCRF-CEM leukemia
SR leukemia = tested on: SR leukemia
RPMI-8226 leukemia = tested on: RPMI-8226 leukemia
OVCAR-8 ovarian = tested on: OVCAR-8 ovarian
OVCAR-5 ovarian = tested on: OVCAR-5 ovarian
OVCAR-4 ovarian = tested on: OVCAR-4 ovarian
SK-OV-3 ovarian = tested on: SK-OV-3 ovarian
IGROV1 ovarian = tested on: IGROV1 ovarian
OVCAR-3 ovarian = tested on: OVCAR-3 ovarian
HS 578T breast = tested on: HS 578T breast
NCI/ADR-RES ovarian = tested on: NCI/ADR-RES ovarian
MOLT-4 leukemia = tested on: MOLT-4 leukemia

| Structure (SMILES) | growth (SK-MEL-2 melanoma) | growth (EKVX NSCLC) | growth (SN12C renal) | growth (UO-31 renal) | growth (TK-10 renal) | growth (ACHN renal) | growth (CAKI-1 renal) | growth (A498 renal) | growth (CCRF-CEM leukemia) | growth (SR leukemia) | growth (RPMI-8226 leukemia) | growth (OVCAR-8 ovarian) | growth (OVCAR-5 ovarian) | growth (OVCAR-4 ovarian) | growth (SK-OV-3 ovarian) | growth (IGROV1 ovarian) | growth (OVCAR-3 ovarian) | growth (HS 578T breast) | growth (NCI/ADR-RES ovarian) | growth (MOLT-4 leukemia) |
| --- | --- | --- | --- | --- | --- | --- | --- | --- | --- | --- | --- | --- | --- | --- | --- | --- | --- | --- | --- | --- |
| Oc1ccc(C2OCCO2)c2cccnc12 | 70.4% | 78.4% | 49.1% | 45% | 95.5% | 67.5% | 105% | 88.2% | 13.5% | 31.8% | 29.6% | 24.6% | 59.3% | 15.3% | 93.5% | 74.2% | 4.41% (active) | 76.4% | 27.5% |  |
| CC(=O)[C@H]1CC[C@]2(C)[C@@H]1CC[C@@H]1[C@@]3(C)C/C(=C/c4cccnc4)C(=O)C(C)(C)[C@@H]3CC[C@]12C | 85.3% | 85.1% | 75.6% | 78.2% | 162% | 87.3% | 72.5% | 100% | 31.7% | 40.9% | 8.88% (active) | 27.1% | 132% | 43.6% | 87.2% | 93.4% | 47.4% | 94.2% | 67.2% |  |
| COc1cc2c(c(OC)c1OC)CCC(c1cccc(C(=O)Nc3ccccc3Br)c1)O2 (stereo unspecified) | 87.8% | 90.1% | 85.4% | 67.3% | 87.5% | 86.2% | 95.4% | 56.6% | 86.1% | 75.6% | 83% | 80.1% | 90.6% | 85.3% | 81% | 89.2% | 100% | 86.2% | 99.2% |  |
| Cc1nn(-c2ccccc2)c(Oc2ccccc2)c1/C=N/NC(=O)Cn1c(=O)sc2ccccc21 | 42.6% | 33.3% | 61.4% | 35% | 60.7% | 47.2% | 33.4% | 45.6% | 49.9% | 38.2% | 33.8% | 48.8% | 81.5% | 44.1% | 61% | 54.4% | 61.6% | 67.6% | 44.4% |  |
| Nc1ccc(N)c2c1C(=O)c1cccc([N+](=O)[O-])c1C2=O | 53.7% | 38.2% | 25.9% | 33.4% | 45.3% | 15.9% | 5.03% (active) |  | 48.3% | -9.26% (active) | 42.8% | 41.4% | 70.2% | 60.9% | 27.6% | 18.6% | 58.7% | 37.6% | 49.4% | 46.5% |
| COc1cc(OCc2cccc(-c3ccccc3)c2C)cc(OC)c1CN1CCCCC1C(=O)NCCOCCOCCN (stereo unspecified) | 98.4% | 85.5% | 87.6% | 79.1% | 125% | 98.7% |  | 72.9% | 1% (active) | -26% (active) | 13.4% | 82.8% | 101% | 53.3% | 104% | 70% | 85% | 84.5% | 103% | 38.4% |
| COc1cc(C(=O)c2c(-c3ccccc3)oc3ccccc23)cc(OC)c1O | 50.9% | 51.3% | 43.9% | 51.9% | 78.4% | 41.7% |  | 1.19% (active) | 13.9% | 13.7% | 24.7% | 34.6% | 99.8% | 56.3% | 51.2% | 41.1% | 2.25% (active) | -3.45% (active) | 21.8% |  |
| CN(C)C(=S)NN=C(c1ccccn1)c1ccccn1 | 13.4% | -15.7% (active) | 28.5% | 20.7% | 6.04% (active) | 16.8% |  | -11% (active) | -34.3% (active) | -33.6% (active) | 17.8% | 33.1% | 59.1% | 21.5% | 51% | 16% | 51.9% | 44.9% | 19.9% | -2.95% (active) |
| COc1ccc(C(=O)/C=C/c2ccc(C)cc2)cc1S(N)(=O)=O | 87.1% | 81% | 6.38% (active) | 37.4% | 73.1% | 55.8% | 73.6% |  | 23.7% | 5.31% (active) | 35.8% | 29.3% | 77% | 84.1% | 114% | 28% | 39.2% | 84.9% | 51.7% | 15.9% |
| CS(=O)(=O)c1ccc(/C(=N/NC(N)=S)c2ccc(F)cc2)cc1 | 112% | 92.5% | 96.5% | 71.1% | 115% | 100% |  | 82.2% | 92.9% | 103% | 99.5% | 103% | 104% | 104% | 112% | 101% | 108% | 102% | 102% | 103% |
| COc1ccc(-c2cc(-c3ccc(N(C)C)cc3)nc(NC(=O)c3cccnc3)n2)cc1 | 111% | 96.6% | 97.5% | 80.6% | 117% | 95.6% |  | 109% | 104% | 86.4% | 95.3% | 99.3% | 105% | 103% | 103% | 102% | 106% | 104% | 102% |  |
| O=C(CSc1nnc(-c2ccc(Cl)c(Cl)c2)n1-c1ccccc1)Nc1ccc(C(=O)/C=C/c2ccc(Cl)cc2)cc1 | 78.6% | 88.3% | 89.4% | 66.2% | 93.3% | 98% |  | 82.5% | 83.7% | 76.6% | -11.4% (active) | 87.9% | 96.8% | 94.4% | 87.9% | 89.2% | 95.5% | 90.7% | 95.3% |  |
| O=C(Cn1cc(CSc2nc3ccccc3o2)nn1)Nc1ccc([N+](=O)[O-])cc1 | 106% | 104% | 102% | 78.8% | 104% | 95.2% | 82% |  | 105% | 101% | 97.3% |  | 100% | 96.9% | 76.6% | 91.6% | 103% | 95.3% | 97.4% | 94.1% |
| O=C(Nc1ccccc1C(F)(F)F)C1=NCCCCN1 | 104% | 93.1% | 98% | 86.2% | 98.8% | 103% |  | 97.1% | 102% | 102% | 99.6% | 99.9% | 94.7% | 99% | 108% | 101% | 101% | 99.8% | 103% | 99.2% |
| C=C1/C(=C\C=C2/CCC[C@]3(C)[C@@H]([C@H](C)CCCC(C)(C)O)CC[C@@H]23)C[C@@H](OC(=O)CBr)C[C@@H]1O | 99.7% | 52.4% | 85.2% | -100% (active) | 88.2% | -29.7% (active) | -30.4% (active) |  | -50.7% (active) | -47.3% (active) | -50.7% (active) |  | 84.1% | 62.7% | 108% | -65.5% (active) | -20.1% (active) | 66.6% | 81.2% | -52.6% (active) |
| c1ccc(-c2nc(N3CCNCC3)c3oc(-c4ccccc4)nc3n2)cc1 | -34.1% (active) | -68.4% (active) | -82.1% (active) | -99.8% (active) | -71.3% (active) | -100% (active) |  | 88.2% | -31.1% (active) | -1.84% (active) | -32.6% (active) | -25.1% (active) | -82% (active) | -88.2% (active) | -46% (active) | -88.8% (active) | -53.4% (active) | -60.7% (active) | -48.8% (active) |  |
| N#Cc1c(-c2ccc(Cl)cc2)nc(NN=Cc2cccc(Cl)c2)nc1N1CCOCC1 | 96.5% | 77.7% | 91.8% | 53.5% | 106% | 74.3% |  | 42.2% | 72.5% | 8.74% (active) | 65.1% | 96.7% | 103% | 94.3% | 111% | 75.2% | 87.4% |  | 89.2% | 53.3% |
